According to PubChem BioAssay (NCI):
The panel holds about 83,000 compounds, 20% with a hit somewhere; the sample as a whole holds those more often.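 Growth was measured after 48 h exposure to one concentration of compound in 96-well plates. Values under 10 count as active.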 Values without a mark were called inactive. Active and inactive are the calls of the source.

Key:
Experiment in all cases: NCI-60 one-dose screen, 48 h (100 = growth as untreated, 0 = no growth, -100 = all killed)
HCT-15 colon = settings: 10 µM unless noted
HT29 colon = settings: 10 µM unless noted
SNB-75 CNS = settings: 10 µM unless noted
U251 CNS = settings: 10 µM unless noted
PC-3 prostate = settings: 10 µM unless noted
SK-MEL-5 melanoma = settings: 10 µM unless noted
UACC-62 melanoma = settings: 10 µM unless noted
LOX IMVI melanoma = settings: 10 µM unless noted
SK-MEL-28 melanoma = settings: 10 µM unless noted
EKVX NSCLC = settings: 10 µM unless noted
SN12C renal = settings: 10 µM unless noted
UO-31 renal = settings: 10 µM unless noted
TK-10 renal = settings: 10 µM unless noted
ACHN renal = settings: 10 µM unless noted
CAKI-1 renal = settings: 10 µM
A498 renal = settings: 10 µM unless noted
CCRF-CEM leukemia = settings: 10 µM unless noted
MOLT-4 leukemia = settings: 10 µM unless noted
SK-MEL-2 melanoma = settings: 10 µM unless noted
SNB-19 CNS = settings: 10 µM unless noted

Row | SMILES | growth (HCT-15 colon) | growth (HT29 colon) | growth (SNB-75 CNS) | growth (U251 CNS) | growth (PC-3 prostate) | growth (SK-MEL-5 melanoma) | growth (UACC-62 melanoma) | growth (LOX IMVI melanoma) | growth (SK-MEL-28 melanoma) | growth (EKVX NSCLC) | growth (SN12C renal) | growth (UO-31 renal) | growth (TK-10 renal) | growth (ACHN renal) | growth (CAKI-1 renal) | growth (A498 renal) | growth (CCRF-CEM leukemia) | growth (MOLT-4 leukemia) | growth (SK-MEL-2 melanoma) | growth (SNB-19 CNS) [%]
1 | Cn1cc2c(c1)-c1c(sc3nc(-c4ccc(NC(=O)Nc5cc(C(C)(C)C)on5)cc4)cn13)CC2 | 12.2% | 21.9% | -1.5% (active) | 24.3% | 38.7% | 63.1% | 87.7% | 16.9% | 54.2% | 60.2% | 59.9% | 18.2% | 95.4% | 42.1% | 28.1% | 32.1% | 28.2% | 12% | – | –
2 | Cc1ccc(NC(=O)c2ccc(CN3CCN(C)CC3)c(I)c2)cc1Oc1ccc(-c2[nH]nc3ncnc(N)c23)cc1 | -54.1% (active) | -71.1% (active) | 100% | -59.8% (active) | 75.2% | 62.6% | 85% | -86.5% (active) | -84.6% (active) | 100% | 90% | 75.8% | 114% | 76.9% | 89.9% | 103% | 3.41% (active) | 11.3% | 86.4% | –
3 | COc1ccc(Cn2cc3c(c2-c2cc(OC)c(OC)c(OC)c2)CCCc2cnoc2-3)cc1N | 26.8% | 14.6% | -14.5% (active) | 32.6% | – | 23.1% | 41.5% | 45.1% | 65.9% | 46.6% | 40.5% | 38.2% | 78.9% | 40.1% | 31.5% | – | 15.5% | 17.4% | – | 28.7
4 | NS(=O)(=O)c1ccc(-n2cc(CC=O)nn2)cc1 | 99.8% | 101% | 90.1% | 102% | – | 100% | 95.7% | 98.9% | 114% | 99.2% | 106% | 87.7% | 98.5% | 107% | 92.2% | 96% | 110% | 103% | – | 102
5 | CC(C)(C)CC(C)(C)n1nnnc1C(Nc1ccccc1)c1cc2cccc3ccc4cccc1c4c32 (centres undefined) | 78.5% | 70.7% | 99.9% | 88.7% | 50.4% | 89.6% | 67.4% | 85.1% | 90% | 73.5% | 78.4% | 73.1% | 94.6% | 87.5% | 55.8% | – | 86.7% | 73.2% | – | –
6 | COc1ccc([C@H]2c3[nH]c4ccccc4c3C[C@@H]3C(=O)N(C4CCN(Cc5ccccc5)CC4)CC(=O)N23)c(OC)c1 | 48.3% | 43.1% | 83.1% | 75.8% | 48.1% | 73.7% | 87.2% | 58.7% | 85.1% | 64.5% | 75.6% | 42.6% | 103% | 76% | 56.4% | 93.8% | 61.8% | 45.1% | 103% | –
7 | Cc1cc2nc(C(Cl)Cl)nc(-c3ccco3)n2n1 | 72% | 37.2% | 94.5% | 53.8% | 73% | 97.8% | 78.2% | 93.4% | 87.6% | 63.8% | 93.7% | 90.7% | 89.5% | 22% | 51.2% | 51.7% | 98.2% | 74.3% | 103% | –
8 | COc1ccccc1/C=C/C=N/NC1=NC2C(S1)N(C)C(=O)N2c1ccccc1 (centres undefined) | 12.1% | 15.9% | 18.3% | 23.5% | 26.9% | -12.6% (active) | 33% | -0.484% (active) | 60.3% | 39.4% | 20.6% | 35.9% | 68.6% | 24.7% | 46.4% | – | 14.3% | 4.1% (active) | 67.6% | –
9 | CC[C@@](C)(NC(=O)C(C)(C)NC(=O)[C@@H](NC(=O)[C@@H]1CCCN1C(=O)C(C)(C)NC(=O)[C@H](CC(C)C)NC(=O)CNC(=O)C(C)(C)NC(=O)[C@@H](NC(=O)C(C)(C)NC(=O)[C@H](CCC(N)=O)NC(=O)[C@H](C)NC(=O)C(C)(C)NC(=O)[C@H](C)NC(=O)C(C)(C)NC(=O)[C@H](C)NC(=O)C(C)(C)NC(C)=O)C(C)C)C(C)C)C(=O)N[C@@H](CCC(N)=O)C(=O)N[C@@H](CCC(N)=O)C(=O)N[C@H](CO)CC1CCCCC1 | 101% [5 µM] | 23% [5 µM] | 13.4% [5 µM] | 29.2% [5 µM] | 15.5% [5 µM] | -43.5% [5 µM] (active) | 31.1% [5 µM] | 0.772% [5 µM] (active) | 26.9% [5 µM] | 65.6% [5 µM] | 9.8% [5 µM] (active) | 91.1% [5 µM] | 88.3% [5 µM] | 107% [5 µM] | – | 39.7% [5 µM] | 27.4% [5 µM] | 21% [5 µM] | -21.9% [5 µM] (active) | –
10 | CC(=O)Nc1ccc(C)c(Nc2cc(-c3ccc(-n4cccn4)cc3)[nH]n2)c1 | 41.3% | 27.8% | 64.2% | 42.5% | 65.3% | – | 46.7% | 60% | 61% | 74.7% | 60.9% | 60.6% | 89.6% | 65.8% | 47.2% | 27.3% | 26.1% | 47.8% | 3.79% (active) | –
11 | O=C(Nc1cccc(-c2nc(-c3ccc(NC(=O)c4cccs4)cc3Cl)no2)c1)Nc1ccc(NC(=O)C2CC2)c(C(F)(F)F)c1 | 0.554% (active) | -11.2% (active) | -66.4% (active) | -49.7% (active) | -56.3% (active) | -90.7% (active) | -73.8% (active) | -87.1% (active) | -83.3% (active) | -34.2% (active) | -51.8% (active) | -23.6% (active) | -28.2% (active) | 0.236% (active) | -67.7% (active) | – | 6.43% (active) | -4.78% (active) | -50.2% (active) | –
12 | C=C1C(=O)O[C@@H]2C[C@@H](C)CCC(=O)[C@](C)(OC(C)=O)C[C@H](OC(=O)/C(C)=C\C)[C@@H]12 | 60.9% | 52.5% | 80.6% | 88.8% | – | – | – | 54.8% | – | 73.2% | – | 85.4% | 55.4% | 41.9% | 63.1% | 119% | -17.2% (active) | 50.8% | 81% | 90.6
13 | O=C(COc1ccc(C2SCC(=O)N2c2ccccc2)cc1)c1ccccc1 (centres undefined) | 97.2% | 105% | 87.5% | 95.8% | 80.5% | 94.4% | 68.6% | 93.3% | 105% | 81.2% | 92.3% | 78.5% | 124% | 92.5% | 79.2% | – | 98.9% | 88.8% | 103% | –
14 | CCNC(=O)Oc1ccc(/C(=C(/C)c2ccc(Cl)cc2)c2ccc(OCCN3CCCC3)cc2)cc1 | 60.5% | 19.6% | 85.7% | 60.1% | 82.4% | 86.3% | 98.3% | 49.2% | 89% | 80.2% | 75.4% | 65.8% | 97.6% | 95% | 85.7% | – | – | 58.6% | 104% | –
